IL1B secr inh: inflammasome signaling inhibition, IL-1 beta readout. THP-1 LPS/ATP IL-1B secretion, AlphaLISA, 16 h; stronger effect = lower value. activity change, % at 57.5 µM. 360,000 tested, 4.7% active; in the data active means activity change below about -50%; inconclusive means mostly about -30% to -49%; further: on the % scale 0 is the no-effect control and ±100 the full control effect
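THP-1 cells pretreated 1 hr with compounds (up to 57.5 uM final), then stimulated with LPS (250 ng/mL final) plus ATP (1.25 mM final); secreted IL-1B measured by AlphaLISA after 16 hr, decreased signal indicating inhibition.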
HT1080NT lethal: kills 2HG-producing HT-1080-NT fibrosarcoma cells. HT-1080-NT fibrosarcoma viability, CellTiter-Glo ATP luminescence, 48 h. Potency, µM (titrated, usually from 46.1 µM), inactives show at the highest dose activity, negative = less viability, usual class: cytotoxic. 360,000 tested, 1.6% active. AID 686970;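 further: NT is the 2HG producing partner of a matched IDH1 knockdown line; potency means the concentration at half of the fitted maximal effect; 0% = DMSO-treated cells and -100% = media-only wells without cells; nearly all actives have a fitted effect of over 55% in size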
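Fibrosarcoma NT cells, 750 per well in 5% FBS RPMI, were exposed to compound for 48 hours. Viability: CellTiter-Glo luminescence.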
Giardia kill: Giardia lamblia killing; Giardia lamblia trophozoite viability; activity change, % at 7.66 µM, hits read low; 340,000 tested, 0.15% active; in the data active means activity change below about -80%; inconclusive means between about -30% and that limit;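 further: parasites exposed to compound for two days anaerobically before the ATP read; on the % scale 0 is the no-effect control and ±100 the full control effect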
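Each well holds 100 Giardia trophozoites and compound. After two days (48 hrs) at 37 deg C in anaerobic conditions, ATP is quantified by luminescence.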
TGFb SMAD3 inh: blocks TGF-b signaling | HepG2 CAGA-GFP TGF-b/SMAD3 reporter, GFP fluorescence, 18 h; TGF-beta stimulated, 500 pg/mL final | Potency, µM (titrated, usually from 46.1 µM), for the others: at the top dose activity, negative = inhibition, actives largely listed as inhibitors | 410,000 tested, 1.2% active | AID 588855; further: potency means the concentration at half of the fitted maximal effect; on the % scale 0 is the no-effect control and ±100 the full control effect; nearly all actives have a fitted effect of over 65% in size
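HEPG2 CAGA-GFP cells (1000/well, DMEM with 1% FBS) were pre-incubated 2 h at 37 degrees C, given compound by pin tool, then stimulated with TGF-beta at 500 pg/mL final for 18 h before per-cell GFP fluorescence imaging.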
HT1080 IDH1KD tx: HT-1080 IDH1 knockdown cell toxicity (counter line) | HT-1080 IDH1 knockdown viability, ATP luminescence, 48 h | Potency, µM (doses to about 46.1 µM), without a hit: at the top dose activity, negative = toxicity, actives largely listed as cytotoxic | 360,000 tested, 2% active | AID 686971;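 further: potency means the concentration at half of the fitted maximal effect; 0% = DMSO wells and -100% = cell-free medium wells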
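Luminescent ATP read-out (CellTiter-Glo, 10 min at room temperature) after 48 h compound exposure at 37 °C gave viability of IDH1-knockdown HT-1080 cells. Activity was normalised to DMSO and cell-free wells, then fitted as concentration-response curves.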
HepG2 viability: HepG2 cytotoxicity, counter-screen for TGF-b inhibitors; HepG2 CAGA-GFP viability, ATP luminescence, 18 h; Potency, µM (highest dose often 46.1 µM), without a hit: at the top dose activity change, negative = cytotoxicity, usual class: cytotoxic; 410,000 tested, 0.76% active; further: potency means the concentration at half of the fitted maximal effect
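CellTiter-Glo luminescence gave cytotoxicity after 18 hours at 37 degrees C. The cells were HepG2 CAGA-GFP in 1% FBS DMEM, stimulated with 500 pg/mL TGF-beta after compound addition. %Activity was normalised to no-cell wells (complete cell-killing) and DMSO (no toxicity), and curves were fitted and classified.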
The depositor's hits bear a star; ? = inconclusive; nt = not tested or not shown; [ ] = dose if it differs, or a comment. Compounds with a hit are over-represented: about 6.5% of the library has one in this group of screens. Unless noted, the call rests on the fitted dose curve; in most records, active means well fitted curve in the direction sought with a large enough effect; inconclusive means small, poorly fitted or top-dose-only effect, or another doubt; inactive means no such curve, though single readings can be large; an effect the other way counts as inactive or inconclusive.

SMILES	IL1B secr inh	HT1080NT lethal	Giardia kill	TGFb SMAD3 inh	HT1080 IDH1KD tx	HepG2 viability
COCc1nc(-c2ccc(-c3ccc(OC)cc3)nc2OC)no1	-5	-3%	21	-2%	-2%	-41%
CN(C)/C=C/C(=O)c1ccc(Br)cc1	-30	12%	-6	-6%	-1%	-21%
CCN1CCN(S(=O)(=O)c2ccc(Cl)c(C(=O)Nc3ccccc3N3CCCCC3)c2)CC1	-73*	?	-17	?	?	1%
COc1ccc2cc3c(N)c(C(=O)N4CCCC4)sc3nc2c1	-69*	6%	10	?	0%[9.24 µM]	-35%
COc1ccc(-c2cc(-c3ccccc3)nc(N)n2)c(O)c1	?	-1%	-5	?	?	-19%
COc1cc(CNc2ccc3[nH]c(=O)[nH]c3c2)cc(Cl)c1OCC(=O)NC(C)(C)C	-18	-5%	14	5%	-11%	-11%
Cc1ccc(C2=CSC3=NCCN23)c(C)c1	36	0%	8	10%	-10%	-24%
C/C(Cn1nnc([N+](=O)[O-])n1)=N\NC(=O)c1ccccc1	35	?	-27	11µM*	?	-49%
COC(=O)c1ccc2nc(-c3ccco3)c(Cc3ccccc3)n2c1	7	?	nt	11µM*	?	-35%
O=C(CC[C@H]1O[C@@H](n2cnc3c(NC(=O)c4ccccc4)ncnc32)[C@H](O)[C@@H]1O)NCc1ccco1	102	?	nt	-6%	10%	1%
O=C(c1cc2nc(-c3ccccc3)cc(C(F)(F)F)n2n1)N1CCN2CCCC2C1 (stereo not drawn)	?	?	6	1%	-5%	-4%
COc1ccccc1/C=C/C(=O)/C=C/c1ccccc1O	-98*	6.5µM*	-2	?	5.8µM*	-21%
COc1cc(CC(=O)OCc2cccc([N+](=O)[O-])c2)cc(OC)c1OC	11	2%	1	8%	-15%	-6%
O=C(N/N=C/c1ccc([N+](=O)[O-])o1)c1cc(-c2ccncc2)nc2ccccc12	-26	4µM*	-11	14%	?	-42%
CCOc1ccc(-c2cc3cc(OC)c(OC)cc3c(C)n2)cc1	23	20%	6	24%	6%	-2%
CCCS(=O)(=O)NC(=O)C1(C)CCCN(C(=O)c2ccccc2F)C1 (stereo not drawn)	-71*	24%	nt	-6%	10%	-1%
CCc1ccc(NS(=O)(=O)c2ccc(-c3cc(C)no3)cc2)cc1	nt	nt	nt	?	nt	11µM*
Cc1ccccc1C(O)c1ccncc1 (stereo not drawn)	8	24%	-9	-3%	5%	18µM*
COc1ccccc1CCNC(C)CCc1ccc(O)cc1 (stereo not drawn)	-3	5%	-13	16%	-1%	-23%
O=C(Nc1ccc(-n2nncc2-c2ccccc2)cc1)c1cccc(F)c1	nt	nt	nt	17%	nt	10%
CC(=O)Nc1ccc(-c2nnc(SCc3c(C)cc(C)cc3C)n2C)cc1	13	6%	-12	16%	4%	-31%
Cc1ccccc1-c1nnn(CC(=O)NC(=O)NC2CCCC2)n1	-54*	0%	-13	?	1%	-26%
C=CCN(CC=C)c1cnn(-c2nc3ccccc3[nH]2)c(=O)c1Cl	?	3%	12	0%	-12%	-35%
O=C(c1cccc(C(=O)N2CCN(c3ccccc3)CC2)c1)N1CCN(c2ccccc2)CC1	0	2%	11	?	-26%	-32%
COc1ccc2nc(NC(=O)C3CCCN(S(=O)(=O)c4cccs4)C3)sc2c1 (stereo not drawn)	-59*	-13%	-2	22%	-18%	-49%
SMILES	IL1B secr inh	HT1080NT lethal	Giardia kill	TGFb SMAD3 inh	HT1080 IDH1KD tx	HepG2 viability
CC(C)c1ccc(/C=N/NC(=O)c2ccccc2Cl)cc1	-4	7.3µM*	28	-13%	6.5µM*	25%
C/C(Cn1cnc([N+](=O)[O-])n1)=N\NC(=O)c1ccccc1	0	14%	3	24%	0%	-2%
Cc1cc(Sc2nnc(N)s2)c2ccccc2n1	-113*	?	23	7.1µM*	?	-101%
COc1ccc(-c2nn(-c3ccccc3)cc2/C=N/N2C(=O)CSC2=S)cc1	-106*	25%	1	1%	2%	-46%
O=S(=O)(c1ccccc1)c1nc(-c2ccco2)oc1NCc1cccnc1	?	1%	0	-7%	0%	11µM*
OC(c1ccc(F)c(F)c1)c1nc(-c2cccc(C(F)(F)F)c2)cs1 (stereo not drawn)	-27	?	nt	?	?	20µM*
CCN(CC)c1ccc(-c2nn3c(-c4n[nH]c5c4CCC5)nnc3s2)cc1	20	1.5µM*	-10	?	2.3µM*	-67%
CCC1=Nc2cc(C(=O)NCCCOC)ccc2Sc2ccccc21	56	0.65µM*	20	0%	1µM*	10%
COc1ccc(Nc2nc(-c3sc(C)nc3C)cs2)cc1	41	5.2µM*	-3	?	3.7µM*	-38%
Cc1ccccc1NS(=O)(=O)c1ccc(Cl)cc1	-13	-13%	-9	-19%	0%	-9%
COCCCNCCCOc1ccc(Cl)cc1Br	-25	?	-9	1%	-26%	-36%
CCn1c(O)c(N=NC(=S)NCC2CCCO2)c2ccccc21 (stereo not drawn)	34	-18%	-23	10µM*	-12%	-67%
CCN1C(=O)C(CC(=O)Nc2ccc(OC)cc2)N(CCCN2CCN(c3ccc(F)cc3)CC2)C1=S (stereo not drawn)	-13	?	5	5%	18µM*	-6%

Screening results as filed in PubChem.
